Assay results taken from the supplement of paper PMC6555819.

Legend:
Test in all cases: PBM binding z-score (relative to random genomic background probes); higher = stronger binding; sequences stand for … in GC…GCGATTGACAGCGTAGAATGAAGG
[1] = tested on: RARb homodimer (NR concentration 270 nM)
Method in brief: (§1)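 Antibodies against each partner of ligand-free nuclear receptor dimers (one per run) detected binding on custom Agilent 4×180K protein-binding microarrays after 1 h incubation. The double-stranded probes had 34-nt variable regions carrying direct-repeat seeds, single-nucleotide variants, half-site ablations and random human genomic background sequences. Binding z-scores, from regression-normalized fluorescence, use the random background probes as reference.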

[2] = tested on: RARg:RXRa (NR concentration 270 nM, RXRa partner concentration 90 nM)
Method in brief: as §1

[3] = tested on: RARg homodimer (NR concentration 270 nM)
Method in brief: as §1

[4] = tested on: RXRa DBDmut IVT, anti-RXR (DBD mutation: RXRa K156A/R161A, NR concentration 90 nM)
Method in brief: as §1

[5] = tested on: RXRa homodimer (NR concentration 180 nM)
Method in brief: as §1

[6] = tested on: THRa:RXRa (NR concentration 90 nM, RXRa partner concentration 90 nM)
Method in brief: as §1

[7] = tested on: THRa homodimer (NR concentration 90 nM)
Method in brief: as §1

[8] = tested on: VDR homodimer (NR concentration 270 nM)
Method in brief: as §1

| Sequence | PBM binding z-score [1] | PBM binding z-score [2] | PBM binding z-score [3] | PBM binding z-score [4] | PBM binding z-score [5] | PBM binding z-score [6] | PBM binding z-score [7] | PBM binding z-score [8] |
| --- | --- | --- | --- | --- | --- | --- | --- | --- |
| GCTGTTAGGTCAGGTTGGTCAGCTAACGGGTACG | 3.34 | 3.03 | 4.11 | 0.92 | 1.42 | 2.84 | 1.69 | 0.688 |
| CCAGACAGGTGAGAAGGTAAGTCAGCCTCGATTA | 0.641 | 0.215 | 0.357 | 0.0817 | 0.216 | 0.3 | 0.145 | -0.136 |
| CCGAGTGGGTTATGGGGCATTCAGGCAACGGTGA | 0.766 | -0.124 | -0.0615 | -1.08 | 0.212 | 0.303 | 0.614 | 0.328 |
| TTACCAAGGTGAGCAGAGGTCGTTGATCCAACTC | 2.31 | 1.68 | 1.26 | -0.0246 | 2.03 | 3.54 | 0.587 | 1.28 |
| ACTAGGAGGCCAAGGGTCACTCAAGATTAGTCCG | 3.93 | 4.72 | 4.05 | 0.5 | 4.48 | 2.63 | 0.41 | 1.51 |
| ACTATTAGTTGACTTAGGGCAAGCGATACGACGC | 0.617 | 0.671 | 0.684 | 0.657 | 0.682 | 0.91 | -0.0225 | 0.0582 |
| ATATGTAGGTTATGGGTCATTCAGGTTGGTTCGC | 2.97 | 3.09 | 2.28 | 1.31 | 3.79 | 2.74 | 1.53 | 2.76 |
| ATCGAAAGGTCGACGACGTGAGTATACACCGTTT | 2.21 | 4.04 | 3.8 | 1.3 | 3.94 | 1.73 | -0.597 | 0.228 |
| ATCGAAAGGTCGTGAGGTGAGTAGACAGAAAGGC | 2.99 | 4.61 | 3.94 | 1.15 | 5.39 | 3.28 | 1.3 | 0.659 |
| TCATATAGGGAATACAGGTGAAAGTCGGCATCTA | 0.795 | 0.472 | 0.506 | 1.68 | 1.24 | 0.864 | 0.624 | 0.435 |
| AGTCAAAGTTCATCTAGGTAACGTAGGATATGCT | 4.05 | 5.54 | 6.32 | 4.71 | 4.86 | 3.08 | 0.358 | 5.15 |
| CAGCCTAGGTCAGGGCCAATATAGGAGGAACGTT | 2.42 | 3.05 | 3.61 | 0.0153 | 1.69 | 2.07 | 0.573 | 0.171 |
| CGAACTAGGTGAGAACAGGACAGTGAAGGATGAT | 0.34 | 0.567 | 0.579 | 0.0565 | 0.458 | 1.21 | 0.0768 | 0.286 |
| AACTCTAGGTAACCAAGTTCAGTGAATGCCGAAC | 0.982 | 0.219 | 0.32 | 0.853 | 0.269 | 1.34 | 0.572 | 2.11 |
